The values that follow come from PubChem BioAssay (Tox21).

SMILES strings stand for the structures. A number with no mark means an inactive call. Records with an inconclusive call do not appear. The source made the active and inactive calls. Unless noted, calls follow the shape of the dose curve; as a rule, active = well fitted curve in the direction sought with a large enough effect in the repeat runs; inconclusive = weak or mixed curves; inactive = no such curve, though single readings can be large; an effect the other way counts as inactive or inconclusive.

The target in assay [1] is Progesterone receptor (Homo sapiens) (UniProt P06401). The assay is described as follows: qHTS assay to identify small molecule agonists of the progesterone receptor (PR) signaling pathway (AID 1346784; calls by dose curve; also: % is scaled to controls: 0 for no effect and ±100 for the full control effect; nearly all actives have a fitted effect of over 30% in size). In outline:
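Fluorescence from LiveBLAzer B/G FRET substrate cleavage (2 hr, RT) reported PR activation in PR-UAS-bla HEK 293T cells treated 16 hr at 37C/5% CO2 with compounds; medium contained 2% charcoal-stripped FBS.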
In general terms: In qHTS, concentration-response curves come from the screen itself.

The target is the same in assay [2]. Nature of the assay: qHTS assay to identify small molecule antagonists of the progesterone receptor (PR) signaling pathway (AID 1346795; active = well fitted inhibition curve with a large enough effect in the signal ratio in the repeat runs, not every such curve was filed as active; the % refers to the signal ratio; also: potency is read from the fitted curve at half-maximal effect). In a few lines:
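Fluorescence intensity measured 2 hr after adding beta-lactamase FRET substrate to PR-UAS-bla HEK293T cells that had been co-treated 16 hr with compound and 1 nM R5020 (final concentration) in 2% charcoal-stripped FBS.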

A short description of assay [3]: qHTS assay to identify small molecule agonists of the TGF-beta/Smad signaling pathway (AID 1346859; active = well fitted activation curve with a large enough effect in the signal ratio in the repeat runs, not every such curve was filed as active; the % refers to the signal ratio; also: series mostly up to about 77 µM; % is scaled to controls: 0 for no effect and ±100 for the full control effect). In a few lines: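 After overnight seeding, SBE-bla HEK 293T cells are dosed with compounds in DMSO and kept 5 hr at 37 C, 5% CO2. LiveBLAzer-type FRET substrate is then applied for 2 hr at room temperature.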
Assay [4] has as its target Thyrotropin-releasing hormone receptor (Homo sapiens) (UniProt P34981). Nature of the assay: qHTS assay to identify small molecule antagonists of the thyrotropin-releasing hormone receptor (TRHR) signaling pathway (AID 1346877; active = well fitted inhibition curve with a large enough effect in the repeat runs, not every such curve was filed as active; also: series mostly up to about 51 µM; % is scaled to controls: 0 for no effect and ±100 for the full control effect). In a few lines:
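Kinetic fluorescence (3 min, 1 s resolution) following stimulation with TRH at 1 nM final; HEK293 cells bearing human TRHR; 5 min compound preincubation at RT; concentration-response over 15 points, triplicates.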

Assay [5] has the same target. Nature of the assay: qHTS assay to identify small molecule agonists of the thyrotropin-releasing hormone receptor (TRHR) signaling pathway (AID 1346891; calls by dose curve;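 also: HEK293 cells expressing TRHR with calcium dye readout; series mostly up to about 58 µM; % is scaled to controls: 0 for no effect and ±100 for the full control effect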). In outline:
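Compounds were tested as agonists at 15 concentrations, in triplicate, on TRHR-Hek293 cells; calcium-sensitive dye fluorescence was recorded for 3 min following addition.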

Assay [6] in a line: Human pregnane X receptor (PXR) small molecule agonists, qHTS cell viability counter screen (AID 1346977). Also: nearly all actives have a fitted effect of over 50% in size. Also: potency is read from the fitted curve at half-maximal effect. In outline: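 Viability counter screen: CellTiter-Fluor signal in PXR-Luc HepG2 cells, 24hr compound exposure, 37C, 5% CO2.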
Assay [7] has as its target Nuclear receptor subfamily 1 group I member 2 (Homo sapiens) (UniProt O75469). The assay is described as follows: Human pregnane X receptor (PXR) small molecule agonists, qHTS assay (AID 1346982). Also: nearly all actives have a fitted effect of over 35% in size. Also: potency is read from the fitted curve at half-maximal effect. As to activation: % is scaled to controls: 0 for no effect and ±100 for the full control effect. In outline: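 Reporter HepG2 cells expressing PXR-Luc are cultured in charcoal-stripped FBS (5%), treated with compounds for 24 hr at 37 C, and assayed by ONE-Glo luminescence after 30 min at room temperature.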

The target of assay [8] is Nuclear receptor subfamily 1 group I member 2 (Rattus norvegicus) (UniProt Q9R1A7). Nature of the assay: Rat pregnane X receptor (rPXR) activation by small molecules, qHTS assay (AID 1346983). Also: % is scaled to controls: 0 for no effect and ±100 for the full control effect; nearly all actives have a fitted effect of over 20% in size. The settings on record: rPXR luciferase reporter cells, One-Glo luminescence, 24 h; max activation: hits give high values. In a few lines: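 Cell-based rPXR activation assay: rPXR cells, 2,000 per well, rested 5hr at 37 C, then exposed to compounds in DMSO for 24 hr at 37 C. Luciferase activity read by One-Glo luminescence after 30 min at room temperature.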

Assay [9] deals with Cytochrome P450 2D6 (Homo sapiens) (UniProt P10635). Nature of the assay: Cytochrome P450 Family 2 Subfamily D Member 6 (CYP2D6) small molecule antagonists: luciferase reporter qHTS assay (AID 1671196). Also: nearly all actives have a fitted effect of over 50% in size. Also: potency is read from the fitted curve at half-maximal effect. In a few lines: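 Test chemicals meet CYP2D6 plus proluciferin substrate (10 min, RT); NADPH regenerating solution then drives turnover for 1 h. Detection reagent halts the reaction; luminescence measured after 20 min.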

Assay [10] deals with Cytochrome P450 2C19 (Homo sapiens) (UniProt P33261). The assay is described as follows: Cytochrome P450 Family 2 Subfamily C Member 19 (CYP2C19) small molecule antagonists: luciferase reporter qHTS assay (AID 1671197). Also: nearly all actives have a fitted effect of over 65% in size. Also: potency is read from the fitted curve at half-maximal effect. In outline:
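Quantitative high-throughput screen of the Tox21 library using CYP2C19 with proluciferin substrate. Reaction: NADPH regeneration, 37C, 1 h, after 10 min compound preincubation at room temperature. Readout: luminescence.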
On the technique in general: A reporter such as luciferase makes a cellular process visible.

A short description of assay [11]: qHTS assay to identify small molecule antagonists of the TGF-beta/Smad signaling pathway - cell viability counter screen (AID 1346824). Also: % is scaled to controls: 0 for no effect and ±100 for the full control effect; nearly all actives have a fitted effect of over 50% in size. In outline:
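SBE-bla HEK 293T cells, incubated overnight, then compound plus 0.25 ng/mL TGF-beta1 (stock added) for 5 hr at 37 C. Viability was read in the same wells by CellTiter-Glo luminescence after 30 min at room temperature.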

Assay [12] is described as follows: qHTS assay to identify small molecule agonists of the TGF-beta/Smad signaling pathway - cell viability counter screen (AID 1346829). Also: top concentration of the series differs between compounds; % is scaled to controls: 0 for no effect and ±100 for the full control effect; nearly all actives have a fitted effect of over 45% in size. In outline:
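Same-well cytotoxicity: CellTiter-Glo added after the 2 hr room-temperature beta-lactamase substrate step, luminescence measured 30 min later; cells had 5 hr of compound at 37 C.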

The nature of assay [13]: Caspase-3/7 induction in HepG2 cells by small molecules, qHTS assay (AID 1346978). Also: % is scaled to controls: 0 for no effect and ±100 for the full control effect; nearly all actives have a fitted effect of over 15% in size. In outline:
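Wild-type HepG2 cells, 2,000/well, settled 5 hr at 37 C and 5% CO2, then compound-treated for 17 hr; caspase-3/7 activity read by luminescent Caspase-Glo 3/7 after 30 min at room temperature.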

Assay [14] in a line: Caspase-3/7 induction in CHO-K1 cells by small molecules, qHTS cell viability counter screen (AID 1346979). Also: nearly all actives have a fitted effect of over 35% in size. Also: potency is read from the fitted curve at half-maximal effect. In outline: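 Viability readout by fluorescence (CellTiter-Fluor) on wild-type CHO-K1 cells exposed for 16hr at 37C and 5% CO2 to compounds delivered in DMSO; reagent incubated 1hr before reading.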
Assay [15] in a line: Caspase-3/7 induction in HepG2 cells by small molecules, qHTS cell viability counter screen (AID 1346981). Also: nearly all actives have a fitted effect of over 30% in size. Also: potency is read from the fitted curve at half-maximal effect. In a few lines: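 In this quantitative HTS counter screen, compounds delivered in DMSO were left on unmodified HepG2 cells for 16 hr at 37 C. Viability was then determined fluorometrically with CellTiter-Fluor, in parallel with caspase-3/7 induction in the same wells.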

For assay [16], the target named is Nuclear receptor subfamily 1 group I member 2 (Homo sapiens) (UniProt O75469). The assay is described as follows: CYP3A4 induction through human pregnane X receptor (PXR) by small molecules, qHTS assay (AID 1346984). Also: nearly all actives have a fitted effect of over 40% in size. Also: potency is read from the fitted curve at half-maximal effect. In outline:
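Induction measured in HepG2-based DPX-2 cells co-expressing human PXR and a CYP3A4 promoter-driven luciferase. After a 24-hour compound exposure, cells received CYP3A4 luciferin substrate at 3uM final for 3 hours, and light output was then recorded.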

The target is the same in assay [17]. Nature of the assay: Human pregnane X receptor (PXR) activation by small molecules, qHTS assay (AID 1346985). Also: potency is read from the fitted curve at half-maximal effect; nearly all actives have a fitted effect of over 40% in size. In outline: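 DPX-2 cells (HepG2 co-transfected with a PXR response element and a CYP3A4-promoter luciferase construct) were seeded at 2,000 per well, rested 5 hr at 37C, then exposed to DMSO-dissolved compounds for 24 hr. Activation was read as luciferase luminescence.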

Assay [18] in a line: Caspase-3/7 induction in CHO-K1 cells by small molecules, qHTS assay (AID 1346980). Also: nearly all actives have a fitted effect of over 15% in size. Also: potency is read from the fitted curve at half-maximal effect. In outline: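 Wild-type CHO-K1 cells exposed to compounds for 17hr at 37 C, 5% CO2. Caspase-3/7 activity then measured by Caspase-Glo 3/7 luminescence after 30min at room temperature.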
Assay [19] in a line: qHTS assay to identify small molecule antagonists of the progesterone receptor (PR) signaling pathway - cell viability counter screen (AID 1346798). Also: nearly all actives have a fitted effect of over 50% in size. Also: potency is read from the fitted curve at half-maximal effect. In a few lines: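 CellTiter-Glo luminescence; PR-UAS-bla HEK293T, 3,000 cells/well; compound + R5020, 16 hr, 37C/5% CO2; 30 min RT before read.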
Assay [20] is described as follows: qHTS assay to identify small molecule agonists of the progesterone receptor (PR) signaling pathway - cell viability counter screen (AID 1346799; calls by dose curve; also: nearly all actives have a fitted effect of over 45% in size; also: potency is read from the fitted curve at half-maximal effect). In outline:
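In parallel with the beta-lactamase readout, cytotoxicity toward PR-UAS-bla HEK293T cells was measured by CellTiter-Glo luminescence following 16 hr compound incubation in 2% charcoal-stripped FBS medium.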

Nuclear receptor subfamily 1 group I member 2 (Rattus norvegicus), sequence (Q9R1A7 whole entry, looked up): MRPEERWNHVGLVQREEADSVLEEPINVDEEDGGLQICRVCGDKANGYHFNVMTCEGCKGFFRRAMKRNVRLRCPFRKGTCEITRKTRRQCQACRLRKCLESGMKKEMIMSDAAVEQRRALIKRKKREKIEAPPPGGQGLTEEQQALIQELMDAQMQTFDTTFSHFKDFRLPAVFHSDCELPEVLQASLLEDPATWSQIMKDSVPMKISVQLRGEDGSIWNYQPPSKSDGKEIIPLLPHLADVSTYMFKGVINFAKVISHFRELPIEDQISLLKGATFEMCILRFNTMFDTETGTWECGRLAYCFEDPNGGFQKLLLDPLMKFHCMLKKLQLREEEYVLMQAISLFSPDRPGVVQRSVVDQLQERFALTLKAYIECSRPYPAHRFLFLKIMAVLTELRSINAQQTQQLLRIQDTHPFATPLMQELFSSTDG
Nuclear receptor subfamily 1 group I member 2 (Homo sapiens), sequence (O75469 whole entry, looked up): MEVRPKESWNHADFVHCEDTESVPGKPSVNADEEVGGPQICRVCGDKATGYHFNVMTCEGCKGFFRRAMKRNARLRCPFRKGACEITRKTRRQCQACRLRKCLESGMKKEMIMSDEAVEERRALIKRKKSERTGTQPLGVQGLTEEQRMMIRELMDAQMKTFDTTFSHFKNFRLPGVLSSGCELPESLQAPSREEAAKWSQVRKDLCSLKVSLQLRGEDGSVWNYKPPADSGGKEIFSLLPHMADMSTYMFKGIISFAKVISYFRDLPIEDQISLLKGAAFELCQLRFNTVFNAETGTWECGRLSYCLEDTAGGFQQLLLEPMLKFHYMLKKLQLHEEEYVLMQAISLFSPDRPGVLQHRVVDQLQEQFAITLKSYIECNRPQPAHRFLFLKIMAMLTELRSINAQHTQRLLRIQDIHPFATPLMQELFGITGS
Cytochrome P450 2D6 (Homo sapiens), sequence (P10635 whole entry, looked up): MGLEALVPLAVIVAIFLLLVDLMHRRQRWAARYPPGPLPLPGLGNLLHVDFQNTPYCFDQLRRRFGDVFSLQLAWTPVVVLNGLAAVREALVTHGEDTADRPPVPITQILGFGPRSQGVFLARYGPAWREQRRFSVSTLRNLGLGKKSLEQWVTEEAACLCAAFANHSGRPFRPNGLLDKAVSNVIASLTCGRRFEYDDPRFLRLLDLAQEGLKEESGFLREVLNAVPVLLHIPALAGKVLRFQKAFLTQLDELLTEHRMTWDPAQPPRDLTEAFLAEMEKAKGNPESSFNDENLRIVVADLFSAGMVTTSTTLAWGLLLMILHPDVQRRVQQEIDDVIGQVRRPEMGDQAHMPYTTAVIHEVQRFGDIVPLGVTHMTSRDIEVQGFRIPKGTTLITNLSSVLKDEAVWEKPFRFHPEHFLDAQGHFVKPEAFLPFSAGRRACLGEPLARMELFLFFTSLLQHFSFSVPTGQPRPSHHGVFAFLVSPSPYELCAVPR
Progesterone receptor (Homo sapiens), sequence (P06401 whole entry, looked up): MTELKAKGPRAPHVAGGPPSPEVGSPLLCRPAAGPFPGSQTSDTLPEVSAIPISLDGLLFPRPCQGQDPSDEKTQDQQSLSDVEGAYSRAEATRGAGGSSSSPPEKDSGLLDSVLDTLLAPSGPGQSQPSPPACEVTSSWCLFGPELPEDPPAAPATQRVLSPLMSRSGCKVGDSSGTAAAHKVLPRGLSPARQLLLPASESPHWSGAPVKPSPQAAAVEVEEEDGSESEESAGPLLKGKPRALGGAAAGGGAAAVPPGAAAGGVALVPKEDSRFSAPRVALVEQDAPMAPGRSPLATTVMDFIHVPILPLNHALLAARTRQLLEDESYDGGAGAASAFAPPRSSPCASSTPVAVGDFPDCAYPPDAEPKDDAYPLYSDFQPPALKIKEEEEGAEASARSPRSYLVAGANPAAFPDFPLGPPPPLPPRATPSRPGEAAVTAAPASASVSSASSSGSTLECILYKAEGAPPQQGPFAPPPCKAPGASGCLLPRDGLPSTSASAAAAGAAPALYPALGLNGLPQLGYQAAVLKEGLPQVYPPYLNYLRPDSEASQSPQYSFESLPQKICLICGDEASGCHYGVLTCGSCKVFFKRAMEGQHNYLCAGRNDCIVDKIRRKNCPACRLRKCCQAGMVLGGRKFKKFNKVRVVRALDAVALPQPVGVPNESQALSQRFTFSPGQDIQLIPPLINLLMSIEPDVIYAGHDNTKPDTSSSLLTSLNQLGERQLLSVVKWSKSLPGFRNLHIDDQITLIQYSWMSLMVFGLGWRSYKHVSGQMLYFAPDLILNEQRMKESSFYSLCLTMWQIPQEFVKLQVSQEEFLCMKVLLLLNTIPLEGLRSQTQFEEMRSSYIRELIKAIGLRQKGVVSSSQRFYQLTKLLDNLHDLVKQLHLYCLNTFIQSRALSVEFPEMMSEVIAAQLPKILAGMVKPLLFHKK
Cytochrome P450 2C19 (Homo sapiens), sequence (P33261 whole entry, looked up): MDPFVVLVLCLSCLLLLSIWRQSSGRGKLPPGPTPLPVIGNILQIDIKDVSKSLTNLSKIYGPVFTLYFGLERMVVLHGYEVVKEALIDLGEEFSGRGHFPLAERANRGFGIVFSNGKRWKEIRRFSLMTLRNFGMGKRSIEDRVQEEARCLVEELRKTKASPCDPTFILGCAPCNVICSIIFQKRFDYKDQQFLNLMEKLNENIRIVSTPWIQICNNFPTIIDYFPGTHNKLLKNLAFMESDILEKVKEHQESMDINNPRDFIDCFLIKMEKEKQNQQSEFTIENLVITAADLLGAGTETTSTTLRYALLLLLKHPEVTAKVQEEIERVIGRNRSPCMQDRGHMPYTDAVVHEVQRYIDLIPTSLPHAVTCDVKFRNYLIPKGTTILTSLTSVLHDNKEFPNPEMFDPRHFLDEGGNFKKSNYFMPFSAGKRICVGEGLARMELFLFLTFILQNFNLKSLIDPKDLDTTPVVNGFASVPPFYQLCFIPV
Thyrotropin-releasing hormone receptor (Homo sapiens), sequence (P34981 whole entry, looked up): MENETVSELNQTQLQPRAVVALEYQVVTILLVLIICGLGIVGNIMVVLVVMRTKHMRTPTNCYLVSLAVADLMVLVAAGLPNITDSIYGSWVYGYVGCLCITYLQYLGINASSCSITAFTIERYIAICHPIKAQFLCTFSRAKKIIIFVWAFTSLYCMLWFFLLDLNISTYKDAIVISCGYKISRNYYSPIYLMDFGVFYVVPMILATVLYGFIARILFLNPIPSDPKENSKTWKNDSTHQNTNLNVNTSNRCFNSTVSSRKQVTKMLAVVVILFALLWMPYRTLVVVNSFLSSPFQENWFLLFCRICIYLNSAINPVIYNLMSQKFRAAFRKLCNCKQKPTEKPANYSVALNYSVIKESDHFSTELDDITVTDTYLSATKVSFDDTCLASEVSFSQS

As to `CC(NCCC(c1ccccc1)c1ccccc1)c1ccccc1` (stereo not drawn), the molecule was called inactive in assay [1]. Moreover, the Potency in assay [2] was 29.8 µM (active); in assay [6], 26.6 µM (active); in assay [7], 6.68 µM (active); in assay [9], 0.219 µM (active); in assay [10] it was 4.36 µM (active). Besides, the Potency entry in assay [3], in assay [4] and in assay [5] was “inactive” each time. The max activation in assay [8] is -19.7%.
On to `CCN(CC)CCCN(c1ccccc1)C1Cc2ccccc2C1`, for which, in assay [1], the call was inactive. For the same molecule, the Potency result in [2], in [11], in assay [12], in [3], in [13] and in [14] was “inactive” each time. Also, the Potency result in [15], in assay [7] and in assay [16] was “inactive” in each case. For the same molecule, the Potency in [6] is 23.7 µM (active); in [17], 5.01 µM (active); in assay [9], 0.389 µM (active). The max activation in assay [8] is -18.4%.
`C[C@@]12C(=O)OC(=O)[C@]1(C)C1CCC2O1`: the result in [1] was inactive. Also, the Potency is 4.73 µM (active) in [2]; 0.266 µM (active) in assay [6]; 10.6 µM (active) in [14]; 23.7 µM (active) in [18]; 2.98 µM (active) in assay [15]; 1.06 µM (active) in assay [7]. Moreover, the Potency in assay [17] was 0.794 µM (active). Besides, the Potency result in [12], in assay [3], in assay [4], in [5], in assay [16] and in [9] was “inactive” in each case. For the same molecule, the Potency result in assay [10] was “inactive”. The max activation in [8] is -13%.
For the molecule `CCc1ccc(C)nc1`, the result in assay [1] was inactive. Moreover, the Potency entry in assay [19], in assay [20], in assay [11], in assay [12], in assay [3] and in [6] was “inactive” each time. The Potency result in assay [13], in assay [14], in [15], in assay [7], in [9] and in [10] was “inactive” throughout.
`CNCC[C@H](Oc1cccc2ccccc12)c1cccs1`: the molecule was classed as inactive in assay [1]. Further, the Potency in assay [19] was 23.7 µM (active); in [20], 21.1 µM (active); in assay [6] it was 29.8 µM (active). Besides, the Potency entry in assay [11], in assay [12], in [3], in assay [4], in [5] and in assay [18] was “inactive” throughout. Moreover, the max activation in [8] was -8.93%.
Turning to `CCOC(=O)CC(C)O` (stereo not drawn), in [1], the outcome was inactive. Further, the Potency entry in assay [2], in assay [11], in assay [12], in assay [3], in assay [6] and in assay [13] was “inactive” throughout. The Potency entry in [14], in assay [18], in assay [15], in [7], in [9] and in [10] was “inactive” in each case.
For `CC1CCCCN1CCCOC(=O)c1ccc(OC2CCCCC2)cc1` (stereo not drawn), the molecule was called inactive in assay [1]. Also, the Potency result in assay [19], in assay [20], in [11], in [12], in assay [3] and in [4] was “inactive” in each case. Further, the Potency entry in assay [5], in [6], in [13], in [15] and in assay [10] was “inactive” in each case. In [9], the Potency is 15.5 µM (active).
Regarding `COc1cccc(CCc2ccccc2OCC(CN(C)C)OC(=O)CCC(=O)O)c1` (stereo not drawn), the outcome in assay [1] was inactive. For the same molecule, the Potency in [19] is 13.3 µM (active); in assay [20], 2.98 µM (active); in assay [6] it was 26.6 µM (active); in [16] it was 12.6 µM (active); in assay [9], 0.692 µM (active); in assay [10], 34.7 µM (active). In addition, the Potency entry in assay [11], in assay [12], in assay [3], in assay [4], in assay [5] and in assay [13] was “inactive” throughout. The Potency result in assay [14], in assay [18], in [15] and in assay [7] was “inactive” each time. For the same molecule, the max activation in [8] is -1.75%.
